Screening data as filed in PubChem BioAssay.
KinaseGlo FLuc – Counterscreen for Luciferase (Kinase-Glo TM) Inhibition; Kinase-Glo luciferase, ATP luminescence, 8 min; Potency, µM (series often up to 38.3 µM), for inactives: top-dose activity change, negative = inhibition, usual class: inhibitors; 200,000 tested, 0.28% active; AID 1379, 2008; also: nearly all actives have a fitted effect of over 60% in size
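Compounds were added to a substrate mix at pH 7.2 (50 mM imidazole, 10 uM ATP, within the enzyme's linear range), followed by Kinase-Glo detection reagent; luminescence was measured after 8 minutes at ambient temperature.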
NPSR antagonist – qHTS Assay for Antagonists of the Neuropeptide S Receptor: cAMP Signal Transduction; CHO-NPSR cells, cAMP TR-FRET, antagonist mode; Potency, µM (series often up to 38.3 µM), without a hit: at the highest dose activity change, negative = inhibition, most hits filed as inhibitors; 220,000 tested, 1% active; also: nearly all actives have a fitted effect of over 50% in size
Target sequence (Q6W5P4 whole entry, looked up): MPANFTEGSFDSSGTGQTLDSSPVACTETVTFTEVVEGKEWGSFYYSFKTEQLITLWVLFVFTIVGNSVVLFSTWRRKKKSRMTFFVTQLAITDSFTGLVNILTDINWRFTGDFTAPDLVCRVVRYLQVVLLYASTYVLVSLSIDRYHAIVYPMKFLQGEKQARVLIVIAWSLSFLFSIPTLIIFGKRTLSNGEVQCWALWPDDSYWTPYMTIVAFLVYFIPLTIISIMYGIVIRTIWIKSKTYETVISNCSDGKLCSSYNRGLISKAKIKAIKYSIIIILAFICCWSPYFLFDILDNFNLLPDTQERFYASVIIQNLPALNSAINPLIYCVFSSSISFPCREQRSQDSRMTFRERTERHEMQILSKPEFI
Tau ThT inhib – qHTS for Inhibitors of Tau Fibril Formation, Thioflavin T Binding | AID 1460, 2008 | recombinant tau K18 P301L, heparin-induced fibrillization, ThT fluorescence | Potency, µM (titrated, usually from 57.4 µM), inactives show at the highest dose activity, negative = inhibition, most hits filed as inhibitors | Microtubule-associated protein tau (Homo sapiens), P10636 | 270,000 tested, 2.1% active; also: nearly all actives have a fitted effect of over 55% in size
Target sequence (P10636 561-689 P618L limits assumed): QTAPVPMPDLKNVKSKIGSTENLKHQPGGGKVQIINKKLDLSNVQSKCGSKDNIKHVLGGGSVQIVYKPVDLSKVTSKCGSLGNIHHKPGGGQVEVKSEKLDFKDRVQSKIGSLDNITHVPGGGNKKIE
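Fibril formation assay: tau K18 P301L at 15 uM with trace Alexa 594 label, heparin inducer 20 uM, pH 7 sodium acetate buffer, 37 C for 6 hr; endpoint ThT signal.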
Tau FP inhib – qHTS for Inhibitors of Tau Fibril Formation, Fluorescence Polarization. Microtubule-associated protein tau (Homo sapiens), P10636. K18 P301L tau heparin fibrillization, Alexa594 FP, 6 h. Potency, µM (series often up to 57.7 µM), for inactives: at the top dose activity, negative = inhibition, most hits filed as inhibitors. 280,000 tested, 0.39% active. AID 1468, 2008; also: nearly all actives have a fitted effect of over 55% in size
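FP of Alexa 594-tau after heparin (20 uM) induction. Substrate: human K18 P301L, 15 uM unlabeled, 0.24 uM labeled. Buffer 100 mM sodium acetate pH 7. 6 hr, 37 C.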
Tau fluor cs – Counterscreen qHTS for Inhibitors of Tau Fibril Formation, Fluorescence Polarization; tau K18 P301L Alexa594 fluorescence, heparin fibrillization; Potency, µM (highest dose often 57.7 µM), for the others: at the top dose activity change, negative = decrease; 280,000 tested, 0.93% active; AID 1463, 2008; also: nearly all actives have a fitted effect of over 55% in size
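Human tau K18 P301L (15 uM unlabeled, 0.24 uM Alexa 594-labeled) in 100 mM sodium acetate pH 7 with 20 uM heparin, 6 hr at 37 C. ThT 30 uM added, 1 hr ambient; Alexa 594 FP and total fluorescence read at 555/632 nm.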
Numbers without * were called inactive; ? = inconclusive; · = no result given; [ ] = remark or other dose. Only some compounds are listed: those with a hit (about 3.3% of all), similar ones and a draw of the others. Calls follow the shape of the dose curve; as a rule, active = well fitted curve in the direction sought with a large enough effect; inconclusive = small, poorly fitted or top-dose-only effect, or another doubt; inactive = no such curve, though single readings can be large; an effect the other way counts as inactive or inconclusive. % is scaled to controls: 0 for no effect and ±100 for the full control effect; potency is read from the fitted curve at half-maximal effect.

SMILES | KinaseGlo FLuc | NPSR antagonist | Tau ThT inhib | Tau FP inhib | Tau fluor cs
COc1ccccc1N1CC(C)(C)C(=O)N(C(=O)c2ccc(Cl)cc2)C1=S | · | 39% | ? | 0% | -23%
COc1ccc([N+](=O)[O-])cc1NC(=O)Cc1ccccc1Cl | 2% | -5% | 2% | -9% | -11%
Cc1cccc(CNC(=O)c2oc3c(c2C)-c2nn(Cc4ccccc4Cl)cc2CC3)c1 | · | · | ? | 4% | 9%
O=C(/C=C/c1cccnc1)/C=C/c1cccnc1 | · | 48% | 4.5µM* | ? | -26%
COc1cccc(C(=O)NCCSc2c(-c3ccc(F)cc3)[nH]c3ccccc23)c1OC | · | · | -13% | -8% | 5µM*[quencher]
C#CCCOC(=O)N1C2=NC(C(=O)OC)=C(C(=O)OC)[C@@H]3N(CC#CC)c4ccccc4[C@]23C[C@H]1C(=O)OC | -6%[7.66 µM] | · | -4%[11.5 µM] | 0%[11.6 µM] | -5%[11.6 µM]
Cc1cc(C(=O)COC(=O)c2ccc(N)c([N+](=O)[O-])c2)c(C)n1Cc1ccc2c(c1)OCO2 | · | -9% | ? | ? | 4.5µM*[quencher]
CC(=O)C(=Nc1ccccc1Cl)NNc1ccc(Cl)cc1 | -3% | -39% | 6.3µM* | ? | ?
CCc1cccc(N2C(=O)CSC23C(=O)Nc2ccccc23)c1 (stereo not drawn) | · | · | 1% | 2% | -2%
C(=N\Nc1nc2ccccc2[nH]1)/c1c[nH]c2ccccc12 | -2% | -13% | 13µM* | 10% | 16µM*[quencher]
Cc1cccc2cc3c(N)c(C(=O)N4CCc5ccccc54)sc3nc12 | -1% | -7% | 4.5µM* | ? | ?
Cc1ccc(-c2[nH]nc(N)c2N=Nc2ccccc2C)cc1 | -3% | -8%[46.1 µM] | 16µM* | -5% | 11µM*[quencher]
CCOC(=O)c1cc(-c2ccccc2)sc1NC(=O)c1ccc(OC)cc1 | 1% | -3%[46.1 µM] | -8% | -7% | -1%
O=c1c(Cl)c(Cl)cnn1Cc1ccccc1Cl | -4% | 6.3µM* | 13% | 3% | 11%
COc1ccc(NC(=O)N2CC3(CCN(S(C)(=O)=O)CC3)C2)cc1 | -2% | · | · | · | ·
CC1(C)c2ccccc2N(CC(N)=O)C12C=Cc1ccccc1O2 (stereo not drawn) | · | -5% | -8% | 6% | -2%
CO[C@H]1COC(=O)C/C=C\[C@@H](C)[C@H](OC)COC(=O)CCC[C@@H]1C | · | · | -3%[11.5 µM] | 3%[11.6 µM] | -6%[11.6 µM]
Cc1cc(C)cc(N=Cc2ccc([N+](=O)[O-])s2)c1 | -2% | -16% | ? | -8% | -19%
CCOC(=O)c1ccccc1NC(=O)N1CCOc2ccc(Cl)cc21 | · | · | 6% | -2% | 3.2µM*[quencher]
O=C1c2ccccc2-c2onc3c(NCCO)cc(NC4CCCCC4)c1c23 | · | · | 7.9µM* | ? | 11µM*[quencher]
COc1cccc(-c2ccc3c(N)c(C(=O)c4ccc(Cl)cc4)sc3n2)c1 | · | · | 4.5µM* | ? | 2.8µM*[quencher]
CC(=O)Nc1ccccc1P(=O)(c1ccccc1)c1ccccc1OC(C)=O (stereo not drawn) | · | ? | -2% | -7% | -3%
COc1cc2c(cc1OC)C(c1ccc(-c3ccccc3Cl)o1)=NCC2 | -23% | ? | ? | 7% | -17%
COc1cccc(N=Nc2c(=O)[nH]n3c(C)cc(C)nc23)c1 | 6% | -36% | ? | 4% | -8%
O=C1NC(c2ccccn2)Nc2sc3c(c21)CCC3 (stereo not drawn) | -6% | ? | 20µM* | ? | -26%
SMILES | KinaseGlo FLuc | NPSR antagonist | Tau ThT inhib | Tau FP inhib | Tau fluor cs
Cc1ccc2[nH]c(O)c(N=NC(N)=S)c2c1 | · | 15%[7.67 µM] | ? | -2% | -10%
COc1ccccc1-c1ccc(SCc2ccc(F)cc2)nn1 | -3% | -44% | ? | -1% | -16%
N#Cc1c(Nc2ccc(Cl)cc2)s[nH]c1=O | · | -31% | · | 20µM* | -20%
COc1ccc(CCn2c(NN=C(C)C)nc3c2c(=O)[nH]c(=O)n3C)cc1 | · | -3% | 22µM* | ? | ?
O=C(Cn1c(=O)nc(-c2ccccc2F)c2cc(Cl)ccc21)N1CCN(c2ccccc2F)CC1 | · | · | -10% | 0% | -3%
CCCn1c(CCC(=O)Nc2cc(OC)cc(OC)c2)nc2cccnc21 | · | · | -4% | -3% | -12%
CCc1ccccc1NC(=O)Cn1nnc(C(=O)Nc2ccc(OC)c(OC)c2)c1N | · | · | ? | -1% | -21%
CC(=O)Nc1ccc(S(=O)(=O)/N=C2\C(=O)c3ccccc3C([O-])=C2n2cc[n+](-c3ccccn3)c2)cc1 | · | 15% | 13µM* | ? | 14µM*[quencher]
CC(=O)c1cccc2c(O)c(C3=Nc4ccccc4C3=O)[nH]c12 | ? | ? | 3.5µM* | ? | ?
CCCCCC[N+](C)(C)CCSSCC[N+](C)(C)CCCCCC | · | 18% | 7.1µM* | ? | -23%
Oc1ccc(/C=N/Nc2ccnc3cc(Cl)ccc23)cc1O | · | -18% | 10µM* | 13% | 16µM*[quencher]
C/C(=N\Nc1ccc(S(N)(=O)=O)cc1[N+](=O)[O-])c1ccccc1O | · | 3% | ? | 2% | -16%
Fc1ccc(Nc2nc(-c3ccncc3)cs2)cc1 | 0% | -17% | ? | 6% | -19%
O=C(O)CN1C(=O)/C(=C/c2ccsc2)SC1=S | -1% | -10% | -13% | -6% | 7%
Cc1cc(=O)[nH]c2c(N=Nc3ccc(O)cc3)c(N)nn12 | -3% | 52% | 8.9µM* | 10% | -26%
CN(C)S(=O)(=O)c1cccc(-c2nn(-c3ccccc3)cc2/C=C2\SC(=S)NC2=O)c1 | -2% | 7.9µM* | ? | 4% | -19%
Cc1[nH]c2ccccc2c1/C=N/Nc1ccc([N+](=O)[O-])cc1S(=O)(=O)Nc1ccc(Cl)cc1 | -8% | ? | 3.2µM* | 2% | 3.2µM*[quencher]
CCN1C(=O)/C(=C\C=C2/C=CC=CN2CC)SC1=S | ? | -56% | 14µM* | ? | -22%
CCC(C(=O)OCC(=O)Nc1cc(Cl)cc(Cl)c1)c1ccccc1 (stereo not drawn) | -1% | -33% | -6% | 32µM* | ?
O=C(Nc1nc2n(n1)C(c1ccccc1)C=C(c1ccccc1)N2)c1ccccc1 (stereo not drawn) | · | · | -14% | -7% | -14%
COc1ccccc1C(=O)N1CCC(c2c[nH]c3ccccc23)(c2c[nH]c3ccccc23)CC1 | · | · | -4% | 2% | ?
O=C1C=C(Nc2ccccc2)c2ccccc2C1=O | -13% | 10µM* | ? | -14% | -19%
CCN(CC)c1cc(C)c2cc(NC(=O)/C=C/c3ccccc3Cl)ccc2n1 | · | · | 3.5µM* | 9% | 7.9µM*[quencher]
COc1ccccc1NS(=O)(=O)c1cc([N+](=O)[O-])ccc1N/N=C/c1c[nH]c2ccccc12 | -6% | -16%[46.1 µM] | 2.8µM* | 4% | -78%
